Reference: PubChem BioAssay (Tox21)
Several values for one entry are separate records, joined by “and”; a condition that tells them apart may be missing. Equal values may be shown once. Inconclusive results are not listed. Entries that show only a call come without a potency. Where a structure was tested more than once in an assay, its records may differ in their call. Activity calls are given as the source filed them. Unless noted, the call rests on the fitted dose curve; in most records, active means well fitted curve in the direction sought with a large enough effect in the repeat runs; inconclusive means weak or mixed curves; inactive means no such curve, though single readings can be large; an effect the other way counts as inactive or inconclusive.

Tests used:
[1] = qHTS assay to identify small molecule antagonists of the glucocorticoid receptor (GR) signaling pathway - cell viability counter screen (AID 720693); further: nearly all actives have a fitted effect of over 55% in size
[2] = qHTS assay for identifying genotoxic compounds that show differential cytotoxicity against isogenic chicken DT40 cell lines with known DNA damage response pathways - wild type cell line (AID 743012); further: nearly all actives have a fitted effect of over 60% in size; further: potency means the concentration at half of the fitted maximal effect
In short: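 Quantitative HTS on parental DT40 cells: 40 h compound treatment at 37 C/5% CO2, with viability then determined by CellTiter-Glo luminescence. Values serve as the DNA repair-proficient reference for differential cytotoxicity.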

[3] = qHTS assay for identifying genotoxic compounds that show differential cytotoxicity against isogenic chicken DT40 cell lines with known DNA damage response pathways - Rev3 mutant cell line (AID 743014); further: nearly all actives have a fitted effect of over 55% in size; further: potency means the concentration at half of the fitted maximal effect
[4] = qHTS assay for identifying genotoxic compounds that show differential cytotoxicity against isogenic chicken DT40 cell lines with known DNA damage response pathways - Rad54/Ku70 mutant cell line (AID 743015); further: nearly all actives have a fitted effect of over 60% in size; further: potency means the concentration at half of the fitted maximal effect
[5] = qHTS assay to identify small molecule antagonists of the androgen receptor (AR) signaling pathway - cell viability counter screen (AID 743033; further: nearly all actives have a fitted effect of over 45% in size)
[6] = qHTS assay to identify small molecule antagonists of the androgen receptor (AR) signaling pathway using the MDA cell line - cell viability counter screen (AID 743041; further: nearly all actives have a fitted effect of over 45% in size)
In short: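 MDA-kb2 AR-luc human breast carcinoma cells (MMTV-luciferase, AR/GR responsive) were treated with compounds plus R1881 agonist for 16 h at 37 °C. Viability was read as CellTiter-Fluor fluorescence in the same wells as the reporter assay.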

[7] = qHTS assay to identify small molecule antagonists of the thyroid receptor (TR) signaling pathway (AID 743065); further: nearly all actives have a fitted effect of over 55% in size; further: potency means the concentration at half of the fitted maximal effect
In short: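 GH3.TRE-Luc rat pituitary cells carrying two TR response elements driving luciferase were plated for 4 h, given compound plus 1 nM T3 (final), and incubated 23.5 h at 37 C. ONE-Glo luminescence measured reporter inhibition; CellTiter-Fluor fluorescence tracked cytotoxicity.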

[8] = qHTS assay to identify small molecule antagonists of the thyroid receptor (TR) signaling pathway - cell viability counter screen (AID 743064); further: nearly all actives have a fitted effect of over 50% in size; further: potency means the concentration at half of the fitted maximal effect
In short: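 GH3.TRE-Luc rat pituitary cells dosed after 4 hr plating, co-stimulated with T3 at 1 nM final, incubated 23.5 h at 37 C. Viability measured in the same wells by CellTiter-Fluor fluorescence after 30 min further at 37 C.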

[9] = target: Androgen receptor (Homo sapiens) (UniProt P10275); assay: qHTS assay to identify small molecule antagonists of the androgen receptor (AR) signaling pathway (AID 743035; active means well fitted inhibition curve with a large enough effect in the signal ratio in the repeat runs, not every such curve was filed as active; the % refers to the signal ratio; further: potency means the concentration at half of the fitted maximal effect)
Androgen receptor (Homo sapiens), sequence (P10275 whole entry, looked up): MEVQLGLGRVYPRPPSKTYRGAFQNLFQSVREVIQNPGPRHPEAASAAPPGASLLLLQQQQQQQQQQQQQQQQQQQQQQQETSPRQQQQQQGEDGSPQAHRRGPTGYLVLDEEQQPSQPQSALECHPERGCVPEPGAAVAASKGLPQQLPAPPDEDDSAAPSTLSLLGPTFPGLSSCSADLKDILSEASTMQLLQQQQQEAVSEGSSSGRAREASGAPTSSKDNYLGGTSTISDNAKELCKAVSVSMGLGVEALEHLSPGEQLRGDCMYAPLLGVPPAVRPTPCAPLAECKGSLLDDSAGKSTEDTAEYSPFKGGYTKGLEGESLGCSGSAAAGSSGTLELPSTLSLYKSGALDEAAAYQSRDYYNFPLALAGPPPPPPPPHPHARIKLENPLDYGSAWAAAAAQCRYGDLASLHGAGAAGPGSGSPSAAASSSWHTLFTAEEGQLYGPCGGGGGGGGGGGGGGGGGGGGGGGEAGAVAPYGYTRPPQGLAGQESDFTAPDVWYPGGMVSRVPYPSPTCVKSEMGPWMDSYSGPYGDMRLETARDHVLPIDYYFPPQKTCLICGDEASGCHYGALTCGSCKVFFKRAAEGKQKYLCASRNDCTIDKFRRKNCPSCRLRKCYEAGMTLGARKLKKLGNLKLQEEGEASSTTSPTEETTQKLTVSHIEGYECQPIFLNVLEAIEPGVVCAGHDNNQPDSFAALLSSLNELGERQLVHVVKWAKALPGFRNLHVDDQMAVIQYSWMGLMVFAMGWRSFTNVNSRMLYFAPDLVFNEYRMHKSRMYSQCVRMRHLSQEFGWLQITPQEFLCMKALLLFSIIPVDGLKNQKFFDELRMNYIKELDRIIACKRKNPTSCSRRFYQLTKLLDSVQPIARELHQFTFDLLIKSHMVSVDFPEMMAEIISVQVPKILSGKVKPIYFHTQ
In short: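 Cell line: GeneBLAzer AR-UAS-bla GripTite (HEK293). Stimulus: R1881 added after compound. Exposure: 16 h, 37C, 5% CO2. Readout: LiveBLAzer B/G FRET fluorescence after 2 h at room temperature.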

[10] = target: Androgen receptor (Homo sapiens) (UniProt P10275); assay: qHTS assay to identify small molecule agonists of the androgen receptor (AR) signaling pathway using the MDA cell line (AID 743040; further: nearly all actives have a fitted effect of over 20% in size)
In short: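 MDA-kb2 breast carcinoma cells stably carrying an MMTV-driven luciferase reporter (AR- and GR-responsive) were seeded and held 5 h at 37C, 0% CO2, then exposed to compounds in DMSO for 16 h. Luminescence was read 30 min after ONE-Glo addition.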

Row | SMILES | outcome [1] | Potency [2] | Potency [3] | Potency [4] | outcome [5] | outcome [6] | Potency [7] | Potency [8] | Potency [9] | outcome [10]
1 | Cc1ccccc1O | inactive | inactive | inactive | inactive | inactive | inactive | inactive | – | – | –
2 | COC(=O)c1ccccc1N | inactive | inactive | inactive | inactive | inactive | inactive | inactive | inactive | – | –
3 | Cc1cc(-c2cc(C)c(N)c(C)c2)cc(C)c1N | inactive | inactive | inactive | inactive | inactive | inactive | inactive | inactive | – | –
4 | CC(Oc1ccc(Cl)cc1Cl)C(=O)O (configuration not stated) | inactive | inactive | inactive | inactive | inactive | inactive | inactive | – | – | –
5 | Nc1ccccc1C(=O)O | inactive | inactive | inactive | inactive | inactive | inactive | inactive | inactive | – | –
6 | CN(C)CCO | inactive | inactive | inactive | inactive | inactive | inactive | inactive | – | – | –
7 | C1CN2CCN1CC2 | inactive | inactive | inactive | inactive | inactive | inactive | inactive | inactive | – | –
8 | CC(C)(C)OOC(=O)c1ccccc1 | inactive | inactive | inactive | inactive | inactive | inactive | inactive | inactive | – | –
9 | CCCCN(CCCC)SN(C)C(=O)Oc1cccc2c1OC(C)(C)C2 | inactive | 30.6 µM (active) | 48.6 µM (active) | 30.6 µM (active) | inactive | inactive | 21.7 µM (active) | inactive and 24.3 µM (active) | – | –
10 | O=[N+]([O-])c1ccccc1 | inactive | inactive | inactive | inactive | inactive | inactive | inactive | inactive | – | –
11 | CCOP(OCC)OCC | inactive | inactive | inactive | inactive | inactive | inactive | inactive | – | – | –
12 | OCCN(CCO)CCO | inactive | inactive | inactive | inactive | inactive | inactive | inactive | inactive | – | –
13 | O=c1n(Cl)c(=O)n(Cl)c(=O)n1Cl | inactive | inactive | inactive | inactive | inactive | inactive | inactive | – | – | –
14 | CCC[N+](=O)[O-] | inactive | inactive | inactive | inactive | inactive | inactive | inactive | inactive | – | –
15 | Cc1ccc(N)cc1Cl | inactive | inactive | inactive | inactive | inactive | inactive | inactive | inactive | – | –
16 | CC(Br)C(=O)O (configuration not stated) | inactive | inactive | inactive | inactive | inactive | inactive | inactive | inactive | – | –
17 | CN(N=O)c1ccccc1 | inactive | inactive | inactive | inactive | inactive | inactive | inactive | inactive | – | –
18 | COC(=O)NS(=O)(=O)c1ccc(N)cc1 | inactive | inactive | inactive | inactive | inactive | inactive | inactive | inactive | – | –
19 | CC(=O)C=C(C)C | inactive | inactive | inactive | inactive | inactive | inactive | inactive | inactive | – | –
20 | CN(C)N=O | inactive | inactive | inactive | inactive | inactive | inactive | inactive | – | – | –

Row | SMILES | outcome [1] | Potency [2] | Potency [3] | Potency [4] | outcome [5] | outcome [6] | Potency [7] | Potency [8] | Potency [9] | outcome [10]
21 | NCCc1ccc(O)cc1 | inactive | inactive | inactive | inactive | inactive | inactive | inactive | inactive | – | –
22 | CCN(CC)CCO | inactive | inactive | inactive | inactive | inactive | inactive | inactive | inactive | – | –
23 | C#CC(C)(C)NC(=O)c1cc(Cl)cc(Cl)c1 | inactive | – | 68.6 µM (active) | inactive | inactive | inactive | inactive | inactive | – | –
24 | c1cc2c3c(cccc3c1)CC2 | inactive | – | inactive | inactive and 61.1 µM (active) | inactive | inactive | inactive | inactive | inactive | inactive
25 | O=[N+]([O-])c1ccc(Oc2ccc(Cl)cc2Cl)cc1 | inactive | inactive and 61.1 µM (active) | inactive and 61.1 µM (active) | 61.1 µM (active) | inactive | inactive | inactive | – | – | –
26 | ClCCBr | inactive | inactive | inactive | inactive | inactive | inactive | inactive | – | – | –
27 | Nc1ccc(Br)cc1 | inactive | inactive | inactive | inactive | inactive | inactive | inactive | – | – | –
28 | COC(=O)NC(=S)Nc1ccccc1NC(=S)NC(=O)OC | inactive | 61.1 µM (active) | 61.1 µM (active) | – | inactive | inactive | inactive | inactive | – | –
29 | CCCC1COC(Cn2cncn2)(c2ccc(Cl)cc2Cl)O1 (configuration not stated) | inactive | 55.5 µM (active) and 12.2 µM (active) | 27.8 µM (active) and 19.3 µM (active) | 55.5 µM (active) and 17.2 µM (active) | – | inactive | 55.5 µM (active) and 54.5 µM (active) | – | 49.9 µM (active) and 43.6 µM (active) | inactive
30 | CC(C)C#N | inactive | inactive | inactive | inactive | inactive | inactive | inactive | – | – | –
31 | C=CC(N)=O | inactive | – | – | – | inactive | inactive | – | inactive | – | –
32 | CCNc1nc(NC(C)(C)C)nc(SC)n1 | inactive | – | 60.3 µM (active) | 54.5 µM (active) | inactive | inactive | – | – | – | –
33 | [O-][Cl+2]([O-])O | inactive | – | – | – | inactive | inactive | – | inactive | – | –
34 | CC(NC(C)(C)C)C(=O)c1cccc(Cl)c1 (configuration not stated) | inactive | inactive | inactive and 23 µM (active) | inactive | inactive | inactive | inactive | – | – | –
35 | Nc1ccc(Oc2ccc(N)cc2)cc1 | inactive | – | inactive | – | inactive | inactive | – | inactive | – | –
36 | Cc1ccc([N+](=O)[O-])cc1C | inactive | inactive | inactive | inactive | inactive | inactive | inactive | – | – | –
37 | CN=C=S | inactive | inactive | inactive | inactive | inactive | inactive | inactive | – | – | –
38 | CON(C)C(=O)Nc1ccc(Cl)c(Cl)c1 | inactive | – | inactive | inactive and 54.5 µM (active) | inactive | inactive | – | inactive | – | –
39 | CCOP(=S)(OCC)SCCSCC | inactive | inactive | – | inactive | inactive | inactive | inactive | inactive | – | –
40 | C1CC2OC2CC1C1CO1 (configuration not stated) | inactive | inactive | inactive | inactive | inactive | inactive | inactive | – | – | –

Row | SMILES | outcome [1] | Potency [2] | Potency [3] | Potency [4] | outcome [5] | outcome [6] | Potency [7] | Potency [8] | Potency [9] | outcome [10]
41 | CCOP(=S)(OCC)Oc1cnc2ccccc2n1 | inactive | 54.5 µM (active) | 27.3 µM (active) | 27.3 µM (active) | inactive | inactive | inactive | – | – | –
42 | CC(C)C1(C)N=C(c2nc3ccccc3cc2C(=O)O)NC1=O (configuration not stated) | inactive | inactive | inactive | inactive | inactive | inactive | inactive | – | – | –
43 | CC(C)=C[C@@H]1[C@@H](C(=O)OCc2coc(Cc3ccccc3)c2)C1(C)C | inactive | inactive and 27.3 µM (active) | inactive and 34.4 µM (active) | – | inactive | inactive | inactive | inactive | – | –
44 | O=C(O)c1ccccn1 | inactive | inactive | inactive | inactive | inactive | inactive | inactive | – | – | –
45 | CC(C)NC(=O)N1CC(=O)N(c2cc(Cl)cc(Cl)c2)C1=O | inactive | inactive | 54.5 µM (active) | – | inactive | inactive | inactive | – | – | –
46 | Nc1c(Cl)c(Cl)nc(C(=O)O)c1Cl | inactive | inactive | inactive | inactive | inactive | inactive | inactive | – | – | –
47 | Cc1ccc(N)cc1N | inactive | – | – | 17.2 µM (active) | inactive | inactive | inactive | – | – | –
48 | CC(C)(C)C(O)(CCc1ccc(Cl)cc1)Cn1cncn1 (configuration not stated) | inactive | 61.1 µM (active) | 61.9 µM (active) and 61.1 µM (active) | 69.4 µM (active) and 61.1 µM (active) | – | inactive | 61.9 µM (active) and 61.1 µM (active) | 68.6 µM (active) | – | –
49 | COP(N)(=O)SC (configuration not stated) | inactive | inactive | inactive | inactive | inactive | inactive | inactive | – | – | –
50 | c1ccc2c(c1)oc1ccccc12 | inactive | inactive | inactive | inactive | inactive | inactive | inactive | – | – | –
51 | CCC(C)(CC)c1cc(NC(=O)c2c(OC)cccc2OC)on1 | inactive | 52.4 µM (active) | 66 µM (active) | 46.7 µM (active) | inactive | inactive | 54.6 µM (active) | – | – | –
52 | O=C1CCCN1 | inactive | inactive | inactive | inactive | inactive | inactive | inactive | – | – | –
53 | CC(C)(C)OOC(C)(C)C | inactive | inactive | inactive | inactive | inactive | inactive | inactive | – | – | –
54 | c1ccc(OP(Oc2ccccc2)Oc2ccccc2)cc1 | inactive | inactive | inactive | inactive | inactive | inactive | inactive | – | – | –
55 | Clc1ccccc1Cl | inactive | inactive | inactive | inactive | inactive | inactive | inactive | – | – | –
56 | CN1C(=O)CN=C(c2ccccc2)c2cc(Cl)ccc21 | inactive | inactive | inactive | – | inactive | inactive | – | inactive | – | –
57 | CC(C)OC(=O)Nc1ccccc1 | inactive | inactive | inactive | inactive | inactive | inactive | inactive | – | – | –
58 | CCC12COCN1COC2 | inactive | inactive | inactive | inactive | inactive | inactive | inactive | – | – | –
59 | CC(C)OC(=O)Nc1cccc(Cl)c1 | inactive | inactive | inactive | inactive | inactive | inactive | inactive | – | – | –
